From PubChem BioAssay AID687001 (Broad Institute, 2013)
Results with a measured potency or affinity are listed apart. Active and inactive are the calls of the source.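 Rule for the calls: active = signal-lowering compounds whose fitted half-maximal concentration is at or below twice the top tested dose in every run; inconclusive = runs disagree, flat 30 to 70% inhibition, or poor curve fit; inactive = the rest.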

Target: Protein S100-A4 (Homo sapiens) (UniProt P26447)
Assay: S100A4-myosin IIA binding inhibitor potency, dose response, biochemical, fluorescence polarization, cherry-picked hits (AID 687001);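 note: 0% = DMSO neutral control wells and -100% = TFP positive control wells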
Conditions: FP, S100A4/TAMRA-myosin IIA peptide binding; series mostly up to 11 µM; activity change, negative = inhibition: at the top concentration

Sequence of Protein S100-A4 (Homo sapiens) (P26447 whole entry, looked up): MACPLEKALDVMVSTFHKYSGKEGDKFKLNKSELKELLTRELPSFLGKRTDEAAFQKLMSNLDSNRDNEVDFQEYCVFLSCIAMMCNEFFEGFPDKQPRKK

SMILES | activity change, negative = inhibition
COc1cc(NS(=O)(=O)c2ccc(NC(=O)c3ccc([N+](=O)[O-])cc3)cc2)ncn1 | 24.8% (inactive)
COc1ccc(C)c2sc(N(CCN(C)C)C(=O)c3ccc4ccccc4c3)nc12 | -1.89% (inactive)
COc1ccc(Cl)cc1-c1cc(C(=O)N[C@H](C)c2ccccc2)[nH]n1 | -1.95% (inactive)
O=C(c1ccc(Br)o1)N1CCC(Cc2ccccc2)CC1 | -1.09% (inactive)
Cc1ccc(S(=O)(=O)Nc2ccccc2F)cc1C(=O)OC(C)C(=O)N1CCOCC1 (centres undefined) | 0.959% (inactive)
O=C(NCc1ccncc1)C1CCCN(S(=O)(=O)c2cc(Cl)ccc2Cl)C1 (centres undefined) | 0.229% (inactive)
O=C(COC(=O)CCCN1C(=O)c2cccc3cccc(c23)C1=O)NC1CCS(=O)(=O)C1 (centres undefined) | -3.93% (inactive)
C[C@@H]1CN([C@H](C)CO)C(=O)c2cccc(NC(=O)CCCCCC(=O)Nc3ccccc3N)c2O[C@H]1CN(C)S(=O)(=O)c1cccs1 | 7.5% (inactive)
O=C(C[C@@H]1CC[C@@H]2[C@H](COC[C@H](O)CN2C(=O)c2cccnc2)O1)NCc1ccc(Cl)cc1 | 92.5% [at 5.6 µM] (inactive)
Cc1cc(C(=O)Nc2ccncc2)c2ccccc2n1 | 0.023% (inactive)
CC1CCCCC1NC(=O)CSc1nnc(-c2ccco2)n1N (centres undefined) | -4.3% (inactive)
CC(C)NC(=O)N(C)C[C@@H]1Oc2c(NC(=O)Nc3cccc4ccccc34)cccc2C(=O)N([C@H](C)CO)C[C@H]1C | -3.24% (inactive)
CC1(C)CC2CC(C)(CN2/C=N/c2sc3c(c2C#N)CC(C)(C)NC3(C)C)C1 (centres undefined) | -0.327% (inactive)
CC(=O)N1CC(C)Oc2ccc(S(=O)(=O)NC(CC(=O)O)c3ccccc3)cc21 (centres undefined) | -3.48% (inactive)
O=C(C[C@H]1CC[C@@H]2[C@H](COC[C@H](O)CN2C(=O)Nc2ccc3c(c2)OCO3)O1)N1CCN(c2ccccc2)CC1 | 5.56% (inactive)
COC(=O)C[C@@H]1CC[C@H](NC(=O)c2cnccn2)[C@@H](CO)O1 | -3.76% (inactive)
CN(C)C(=O)c1cccc(-c2ccc3c(c2)[C@H]2[C@H](CCN2C(=O)C2CC2)[C@@H](CO)N3)c1 | 2.78% (inactive)
C=C(C)n1c(=O)n(Cc2ccccc2C)c2ccccc21 | 0.952% (inactive)
O=S(=O)(NC(=NCc1ccccc1)c1ccccc1)c1ccccc1 | -3.1% (inactive)
Cc1ccc2[nH]c(=O)c3cc(C(=O)NCCC(C)C)sc3c2c1 | -0.619% (inactive)

SMILES | activity change, negative = inhibition
Cc1ccc(C)c(N2CCN(S(=O)(=O)c3c(C)[nH]c(C)c3C(=O)N3CCCCC3)CC2)c1 | -3.83% (inactive)
Cc1nonc1NC(=O)CSc1nnc(N)s1 | -1.66% (inactive)
Cc1ccccc1S(=O)(=O)N(C)C[C@@H]1OCc2cnnn2CCCC(=O)N([C@@H](C)CO)C[C@H]1C | 8.1% (inactive)
COc1cccc(-c2ccc3c(c2)[C@H]2[C@H](CCN2C(=O)c2ccc4c(c2)OCO4)[C@H](CO)N3C)c1 | 9.07% (inactive)
O=C(NCCC1CCCCN1S(=O)(=O)c1cccs1)C(=O)Nc1ccc(F)cc1 (centres undefined) | 3.97% (inactive)
CN(C)C(=O)c1ccc(-c2ccc([C@@H]3[C@@H](CO)N4CCCCN(CC5CC5)C[C@@H]34)cc2)cc1 | 6.58% (inactive)
CCC1(c2ccc(F)cc2)NC(=O)N(CC(=O)N2CCc3ccccc3C2)C1=O (centres undefined) | 1.7% (inactive)
COC(=O)c1sccc1NC(=O)Nc1ccc(C)c(C)c1 | -1.95% (inactive)
C[C@@H]1ON(C)[C@H]2C[C@H]3c4[nH]c5ccccc5c4CCN3C(=O)[C@@H]12 | 8.57% (inactive)
CCc1ccc(NC(=O)C(C)OC(=O)c2ccc(NS(=O)(=O)c3ccc(C)c([N+](=O)[O-])c3)cc2)cc1 (centres undefined) | 15.1% (inactive)
CCCC(=O)Nc1ccc2c(c1)OC[C@H](C)N(CCC(F)(F)F)C[C@H](C)[C@@H](OC)CN(C)C2=O | 2.5% (inactive)
C[C@@H]1CN([C@H](C)CO)C(=O)c2cccc(NS(C)(=O)=O)c2O[C@@H]1CN(C)CC1CC1 | -2.8% (inactive)
C[C@@H]1CN([C@@H](C)CO)C(=O)c2cc(NC(=O)NC3CCCCC3)ccc2O[C@@H](C)CCCCO[C@@H]1CN(C)S(=O)(=O)c1cn(C)cn1 | -0.131% (inactive)
COc1ccc2c(CN3CCCC3)cc(=O)oc2c1 | -1.04% (inactive)
CCCCCn1c(C)c(CC(=O)Nc2ccc(Oc3cccnc3)c(C)c2)c2ccccc21 | 14.8% (inactive)
Cc1nc2ccccc2nc1CC(O)(c1ccccc1)c1ccccc1 | -2.59% (inactive)
C[C@@H]1CN([C@H](C)CO)C(=O)Cc2cc(NC(=O)CCN3CCOCC3)ccc2O[C@H]1CN(C)Cc1ccc2c(c1)OCO2 | -0.504% (inactive)
COC(=O)[C@]12CCCCC=C1N(Cc1ccc(Cl)cc1Cl)C(=O)[C@H](CC(=O)N1CCCC1)C2 | -3.46% (inactive)
O=C1CN(C(=O)COc2c(F)c(F)cc(F)c2F)c2ccccc2N1 | 1.81% (inactive)
